Screening data deposited in PubChem by several laboratories.
Hits are enriched below; roughly 2.9% of the tested compounds scored in any of these assays.
MITF TRPM1 inh: inhibitors of MITF-dependent TRPM1 promoter reporter, primary screen, cell-based, SK-MEL-5, single point, luciferase. 330,000 tested, 0.83% active. SK-MEL-5 TRPM1 promoter luciferase, 24 h. inhibition, % at 12.5 µM. AID 488899, 2010;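 active = mean inhibition across replicates of 60% or more, whatever share of single replicates reaches that level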
EBV LMP1 NFkB: EBV LMP1-driven NF-kappaB luciferase reporter inhibitors, primary screen, cell-based, luminescence, single point; LMP1-induced NF-kappaB luciferase reporter cells; inhibition, % at 12.5 µM; 350,000 tested, 0.69% active; AID 504558, 2011; in the data active = inhibition above about 41%;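 also: 0% = neutral control wells and 100% = reference inhibitor control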
KKLEB cytotox: cytotoxicity in KKLEB CF airway cells, primary screen, cytotoxicity control for CF NF-kB inhibitor project, cell-based, uHTS, fluorescence assay plates | activity change (cytotoxicity), % at 5 µM | AID 602141, 2011 | KKLEB CF airway cells viability, ATPlite luminescence, overnight; stronger effect = lower value; cells stimulated with P. aeruginosa culture filtrate | 360,000 tested, 0.36% active;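 active = corrected activity change at or below -50% at 5 µM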
Peg3 promoter: Peg3 promoter-driven luciferase inhibitors, primary screen, cell-based, HeLa, luciferase luminescence; HeLa PEG-Prom luciferase reporter, overnight; inhibition, % at 20 µM; 360,000 tested, 1.7% active; AID 588405, 2011;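 active = inhibition of at least 50% at 20 µM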
CF NFkB inh: inhibitors of PAF-induced NF-kB signaling, primary screen, cell-based, GFP fluorescence, uHTS | KKLEB NF-kB-GFP reporter, GFP fluorescence overnight | inhibition, % at 5 µM | 360,000 tested, 0.86% active | AID 588850, 2011;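 active = at least 50% inhibition at 5 µM, scaled per plate between neutral and stimulator controls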;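 also: PAF is a Pseudomonas aeruginosa culture filtrate used as stimulus; plate controls were PAF-stimulated DMSO wells for no effect and unstimulated DMSO wells for full effect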
Shn3 inh set2: reduction of Shn3 3'UTR firefly luciferase signal, primary screen, Schnurri-3 inhibitor project, cell-based, Clone20 osteoblasts, set 2; inhibition, % at 12.5 µM; Clone20 osteoblast Shn3 3'UTR firefly luciferase, 24 h; 360,000 tested, 0.52% active;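 active = mean inhibition of at least 75% with every replicate also reaching 75%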;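 also: 0% = median of neutral control wells and 100% = pilot-screen positive control compound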
Active calls of the source: *; . = not tested or not shown.

SMILES | MITF TRPM1 inh | EBV LMP1 NFkB | KKLEB cytotox | Peg3 promoter | CF NFkB inh | Shn3 inh set2
CC(=O)c1cc(C#N)c(SCCC(C)C)nc1C | -5.7 | -11.0 | 11.9 | -27.3 | 16.4 | -26.6
O=C1C2C3C=CC(CO)(O3)C2C(=O)N1c1ccccc1-c1ccccc1 (centres undefined) | 23.4 | 35.2 | -30.8 | 105.1* | 76.2* | 71.5
C[C@@H]1CN([C@H](C)CO)S(=O)(=O)c2ccc(C#CC3CCCC3)cc2O[C@H]1CN(C)C(=O)Cc1ccccc1 | . | 1.8 | -4.9 | 34.5 | 7.7 | 30.3
O=C(CN(C1CCCCC1)S(=O)(=O)c1ccccc1)NCC1CCCO1 (centres undefined) | 3.3 | -16.8 | 2.7 | 18.8 | 12.3 | 7.1
CCOc1cc(/C=N/NC(=O)c2ccccc2-n2cccc2)ccc1O | -2.1 | 70.6* | 11.8 | 24.8 | -2.8 | 79.9
O=C(c1ccccc1)N1CCSc2sccc2C1=O | 50.3 | 72.2* | -11.5 | 26.5 | 22.3 | 26.9
N#C/C(=C\Nc1ccc2c(c1)OCCO2)c1nc(-c2ccccc2)cs1 | -16.6 | 5.2 | -76.2* | 9.5 | 77.3* | -1.0
CC(=O)Nc1cccc(C(=O)/C=C/c2ccc(N(C)C)cc2)c1 | -29.8 | 3.0 | -18.2 | -250.7 | 2.6 | -29.8
O=C(CSc1nc2ncc(Br)cc2[nH]1)Nc1ccccc1-c1ccccc1 | 11.1 | 0.0 | -8.8 | 53.1* | 43.3 | 14.7
CN(Cc1ccccc1)C(=O)c1ncn2c1c(=O)[nH]c1cccnc12 | . | -7.7 | -5.7 | 5.3 | 17.0 | 1.0
Cc1csc(CNc2ncnc3ccc(-c4ccc5c(c4)OCO5)cc23)c1 | 19.2 | 0.0 | 1.6 | 12.5 | 20.1 | -7.0
C=CCn1c(=N)n(CC(O)COc2ccccc2OC)c2ccccc21 (centres undefined) | . | -3.6 | -11.5 | 12.3 | -0.1 | 25.5
CSc1nc(-c2ccc(Cl)cc2)nc(N)c1C#N | . | . | -10.6 | 18.4 | -10.2 | -17.0
CCOC(=O)c1ccc(NC(=O)CSc2nc(N3CCOCC3)nc(N3CCOCC3)n2)cc1 | 24.0 | 65.7* | -24.8 | 23.2 | 20.6 | 15.6
CC(=O)OCC(=O)[C@@]1(O)CC[C@H]2[C@@H]3C[C@H](C)C4=CC(=O)C=C[C@]4(C)[C@H]3[C@@H](O)C[C@@]21C | -8.9 | 4.6 | -10.6 | -12.6 | 77.3* | -7.3
c1ccc(-c2cn3nc(-c4ccccc4)sc3n2)cc1 | 6.7 | 9.1 | -60.3* | 44.8 | -9.0 | 65.9
CO/N=C/C(NC(=O)c1ccc(C(F)(F)F)cc1)C(=O)OC (centres undefined) | -15.5 | 2.6 | 16.2 | -6.0 | -22.3 | 3.0
CCOC(=O)C1=CCN(S(=O)(=O)c2ccc(C)cc2)C1c1cccc(Br)c1 (centres undefined) | . | . | -13.6 | 29.6 | -0.9 | -9.6
O=C1c2ccccc2C(=O)N1c1ccccc1 | 2.0 | 3.6 | 6.1 | -2.8 | -4.6 | -19.1
CCOc1ccccc1/C=C/c1onc(C)c1S(=O)(=O)N1CCC(C(=O)N(CC)CC)CC1 | 3.0 | 59.9* | -4.3 | 19.3 | -8.0 | -2.9
Cc1ccc(N/C(N)=N/c2nc3c(c(=O)[nH]2)CCCC3)c(C)c1 | 8.0 | -5.4 | -4.9 | 18.5 | 9.0 | 8.6
O=C(C(=Cc1ccc(F)cc1)C(=O)c1ccccc1)c1ccccc1 | . | . | -6.6 | 99.6* | 36.6 | 0.4
O=C(Nc1ccc([N+](=O)[O-])cc1)Nc1ccc(OC(F)F)c(Cl)c1 | 75.6* | 68.3* | -69.2* | 99.5* | 64.1* | 87.7*
CCOC(=O)c1ccc(N2C(=O)c3n[nH]c(-c4ccco4)c3C2c2ccc([N+](=O)[O-])cc2)cc1 (centres undefined) | 20.2 | 3.6 | -5.2 | 60.0* | -9.8 | 22.6
CC(=O)Nc1ccc(SCC(=O)c2cc(C)n(Cc3cccs3)c2C)cc1 | 4.6 | 23.4 | -55.7* | 45.8 | 12.7 | 14.3
